Laboratory results taken from PubChem BioAssay (NCI).
Compounds without any hit were thinned out: in the full panel of roughly 79,000, 15% have a hit. The source made the active and inactive calls. No stated cut-off is given here; in the data, active means growth inhibition above about 70%; inactive means the rest. Where a SMILES comes first, the peptide text is derived from it. The star is where a group is joined. Trt = c1ccc(C(c2ccccc2)(c2ccccc2)*)cc1; OtBu = CC(C)(C)O*

Test: NCI Yeast Anticancer Drug Screen. Data for the bub3 strain (AID 167)
Settings: S. cerevisiae bub3 mutant strain, at 50.0 µM, stronger effect = higher value
Method in brief: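 Inhibition values come from growth of compound-treated mutant yeast normalised to vehicle-treated controls.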

Row | Structure (SMILES) | growth inhibition
1 | CCOC(=O)C(=N\Nc1cccc(C)c1C)/C(C)=N\NC(N)=S | 59.7% (inactive)
2 | CCN(CC)CCNc1ccc(C)c2oc3ccc(O)cc3c(=O)c12 | 81.7% (active)
3 | O=C1C(C=NC(=S)c2ccccc2)=C(O)c2ccccc21 | -4.7% (inactive)
4 | CCOC(=O)Cc1csc(/N=C\c2c(O)c3ccccc3oc2=O)n1 | -27.1% (inactive)
5 | CC(C)(CCCCC(C)(C)NCC1COc2ccccc2O1)NCC1COc2ccccc2O1 (stereo not drawn) | 97.4% (active)
6 | O=C1OC(c2ccc(O)cc2)=C(c2ccccc2)C1c1ccccc1 (stereo not drawn) | 99.4% (active)
7 | O=C(c1ccccc1)C(Br)CCCC(Br)C(=O)c1ccccc1 (stereo not drawn) | 97.3% (active)
8 | CCC(c1ccc(O)cc1)C(O)(CC)c1ccc(O)cc1 (stereo not drawn) | 58.6% (inactive)
9 | Cn1cnc2[nH]c(Cl)nc(=S)c21 | 11.9% (inactive)
10 | O=C(NCCN1CCCC1)c1cn2c(ccc3sc4ccccc4c(=O)c32)n1 | 25.9% (inactive)
11 | CC(C)(C)OC(=O)CNC(=O)C(Cc1ccccc1)NC(=O)C(N)CSC(c1ccccc1)(c1ccccc1)c1ccccc1 (stereo not drawn) (H-Cys(Trt)-Phe-Gly-OtBu; configuration not given here) | 17.9% (inactive)
12 | C/C(=N/NC(N)=S)C(CN(C)C)C(C1=C(O)c2ccccc2OC1)c1ccccc1 (stereo not drawn) | 65.2% (inactive)
13 | O=C(CC(=O)c1ccccc1)CC(=O)c1ccccc1Br | 68.7% (inactive)
14 | O=C1OC2(c3ccccc31)c1cc(I)c(O)c(I)c1Oc1c2cc(I)c(O)c1I | 99.2% (active)
15 | Nc1cc(Cl)c2c(c1)Cc1ccccc1-2 | 70.8% (active)
16 | C1=Cc2ccccc2/C1=C/c1ccccc1 | 96.7% (active)
17 | Cc1ccc(C2=CC(=O)/C(=C\C(=O)c3ccc(Cl)cc3)O2)cc1 | 49.5% (inactive)
18 | CC1(c2ccc(S(=O)(=O)c3ccccc3)cc2)OC(=O)C=CC1=O (stereo not drawn) | 99.5% (active)
19 | CCCc1cc(-c2ccc(O)c(CCC)c2)ccc1O | 99.7% (active)
20 | CCOC(=O)N1c2ccc3ccccc3c2C=CC1C#N (stereo not drawn) | 86.3% (active)

Row | Structure (SMILES) | growth inhibition
21 | N#CNc1nc(N)c(-c2ccc(Cl)cc2)c(C(=O)Nc2ccc(Cl)c(Cl)c2)n1 | 4.2% (inactive)
22 | O=c1c(Cl)c(Cl)oc(Cl)c1Cl | 98.8% (active)
23 | O=c1nc(-c2ccccc2)cc(-c2ccccc2O)[nH]1 | 16.9% (inactive)
24 | O=C(Cc1nc2ccccc2s1)C(=O)Nc1ccc(Cl)cc1 | 63.5% (inactive)
25 | c1ccc(OCC2c3ccccc3Nc3ccccc32)cc1 | -0.2% (inactive)
26 | CCN(C(=O)C(F)(F)F)c1ccc2c(c1)C(=O)c1ccccc1-2 | 84% (active)
27 | Cc1cc2oc3c(ccc(=O)n3C)c(=O)c2c(C)c1Cl | 30.2% (inactive)
28 | O=C(CC(O)(C(F)(F)F)C(F)(F)F)C(c1ccccc1)C(O)(C(F)(F)F)C(F)(F)F (stereo not drawn) | 83.2% (active)
29 | O=S(=O)(Sc1ccccc1)C(c1ccccc1)c1ccccc1 | 62% (inactive)
30 | COc1ccc2c3c(ccc2c1)NC(C(=O)O)CC3 (stereo not drawn) | 52% (inactive)
31 | N#CSc1ccc2nc(NCO)sc2c1 | 95.4% (active)
32 | CC(CN(C)C)C(=O)c1cn(C)c2ccccc12 (stereo not drawn) | -9.05% (inactive)
33 | Cc1cc(Cl)nc2ccc(Cc3ccc4nc(Cl)cc(C)c4c3)cc12 | 23.4% (inactive)
34 | COc1ccc2c(c1)CN([C@@H](C)[C@H]1CC[C@H]3[C@@H]4CC[C@H]5C[C@@H](O)CC[C@]5(C)[C@H]4CC[C@]13C)CO2 | 98.7% (active)
35 | FC(F)(F)c1nc(Cl)nc2nc[nH]c12 | -21.7% (inactive)
36 | CC(C)C1COC(c2ccc3ccccc3c2-c2c(O[Si](C)(C)C(C)(C)C)ccc3ccccc23)=N1 (stereo not drawn) | 91.3% (active)
37 | COc1cc2c(c(C3C(=O)N(C)c4ccc(Br)cc43)c1OC)OCO2 (stereo not drawn) | -1.85% (inactive)
38 | c1ccc2c3[nH]c(c2c1)=Nc1ccc(cc1)-c1nc2ccc(cc2o1)N=c1[nH]c(c2ccccc12)=Nc1ccc2nc(oc2c1)-c1ccc(cc1)N=3 | 77% (active)
39 | c1ccc2nc3ccccc3nc2c1 | 33.1% (inactive)

Test: NCI Yeast Anticancer Drug Screen. Data for the mlh1 rad18 strain (AID 175)
Settings: S. cerevisiae mlh1 rad18 strain growth inhibition; at 5.0 µM (retest, dose inferred, filed as 0.5); stronger effect = higher value
Method in brief: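 A repair-deficient yeast strain is exposed to test compound, and growth is scored relative to vehicle-treated controls.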

Row | Structure (SMILES) | growth inhibition
40 | CCOC(=O)C(=N\Nc1cccc(C)c1C)/C(C)=N\NC(N)=S | 30% (inactive)
41 | CCN(CC)CCNc1ccc(C)c2oc3ccc(O)cc3c(=O)c12 | -1% (inactive)
42 | O=C1C(C=NC(=S)c2ccccc2)=C(O)c2ccccc21 | 32% (inactive)
43 | CCOC(=O)Cc1csc(/N=C\c2c(O)c3ccccc3oc2=O)n1 | 24% (inactive)
44 | CC(C)(CCCCC(C)(C)NCC1COc2ccccc2O1)NCC1COc2ccccc2O1 (stereo not drawn) | 2% (inactive)
45 | O=C1OC(c2ccc(O)cc2)=C(c2ccccc2)C1c1ccccc1 (stereo not drawn) | 10% (inactive)
46 | O=C(c1ccccc1)C(Br)CCCC(Br)C(=O)c1ccccc1 (stereo not drawn) | 24% (inactive)
47 | CCC(c1ccc(O)cc1)C(O)(CC)c1ccc(O)cc1 (stereo not drawn) | -26% (inactive)
48 | Cn1cnc2[nH]c(Cl)nc(=S)c21 | -2% (inactive)
49 | O=C(NCCN1CCCC1)c1cn2c(ccc3sc4ccccc4c(=O)c32)n1 | 26% (inactive)
50 | CC(C)(C)OC(=O)CNC(=O)C(Cc1ccccc1)NC(=O)C(N)CSC(c1ccccc1)(c1ccccc1)c1ccccc1 (stereo not drawn) (H-Cys(Trt)-Phe-Gly-OtBu; configuration not given here) | -3% (inactive)
51 | C/C(=N/NC(N)=S)C(CN(C)C)C(C1=C(O)c2ccccc2OC1)c1ccccc1 (stereo not drawn) | 0% (inactive)
52 | O=C(CC(=O)c1ccccc1)CC(=O)c1ccccc1Br | 1% (inactive)
53 | O=C1OC2(c3ccccc31)c1cc(I)c(O)c(I)c1Oc1c2cc(I)c(O)c1I | 62% (inactive)
54 | Nc1cc(Cl)c2c(c1)Cc1ccccc1-2 | 0% (inactive)
55 | C1=Cc2ccccc2/C1=C/c1ccccc1 | 0% (inactive)
56 | Cc1ccc(C2=CC(=O)/C(=C\C(=O)c3ccc(Cl)cc3)O2)cc1 | 37% (inactive)
57 | CC1(c2ccc(S(=O)(=O)c3ccccc3)cc2)OC(=O)C=CC1=O (stereo not drawn) | 97% (active)
58 | CCCc1cc(-c2ccc(O)c(CCC)c2)ccc1O | 96% (active)
59 | CCOC(=O)N1c2ccc3ccccc3c2C=CC1C#N (stereo not drawn) | -2% (inactive)

Row | Structure (SMILES) | growth inhibition
60 | N#CNc1nc(N)c(-c2ccc(Cl)cc2)c(C(=O)Nc2ccc(Cl)c(Cl)c2)n1 | -1% (inactive)
61 | O=c1c(Cl)c(Cl)oc(Cl)c1Cl | 54% (inactive)
62 | O=c1nc(-c2ccccc2)cc(-c2ccccc2O)[nH]1 | 1% (inactive)
63 | O=C(Cc1nc2ccccc2s1)C(=O)Nc1ccc(Cl)cc1 | 1% (inactive)
64 | c1ccc(OCC2c3ccccc3Nc3ccccc32)cc1 | 99% (active)
65 | CCN(C(=O)C(F)(F)F)c1ccc2c(c1)C(=O)c1ccccc1-2 | -1% (inactive)
66 | Cc1cc2oc3c(ccc(=O)n3C)c(=O)c2c(C)c1Cl | 11% (inactive)
67 | O=C(CC(O)(C(F)(F)F)C(F)(F)F)C(c1ccccc1)C(O)(C(F)(F)F)C(F)(F)F (stereo not drawn) | 5% (inactive)
68 | O=S(=O)(Sc1ccccc1)C(c1ccccc1)c1ccccc1 | 4% (inactive)
69 | COc1ccc2c3c(ccc2c1)NC(C(=O)O)CC3 (stereo not drawn) | 3% (inactive)
70 | N#CSc1ccc2nc(NCO)sc2c1 | 45% (inactive)
71 | CC(CN(C)C)C(=O)c1cn(C)c2ccccc12 (stereo not drawn) | -2% (inactive)
72 | Cc1cc(Cl)nc2ccc(Cc3ccc4nc(Cl)cc(C)c4c3)cc12 | 0% (inactive)
73 | COc1ccc2c(c1)CN([C@@H](C)[C@H]1CC[C@H]3[C@@H]4CC[C@H]5C[C@@H](O)CC[C@]5(C)[C@H]4CC[C@]13C)CO2 | 97% (active)
74 | FC(F)(F)c1nc(Cl)nc2nc[nH]c12 | 0% (inactive)
75 | CC(C)C1COC(c2ccc3ccccc3c2-c2c(O[Si](C)(C)C(C)(C)C)ccc3ccccc23)=N1 (stereo not drawn) | 4% (inactive)
76 | COc1cc2c(c(C3C(=O)N(C)c4ccc(Br)cc43)c1OC)OCO2 (stereo not drawn) | 4% (inactive)
77 | c1ccc2c3[nH]c(c2c1)=Nc1ccc(cc1)-c1nc2ccc(cc2o1)N=c1[nH]c(c2ccccc12)=Nc1ccc2nc(oc2c1)-c1ccc(cc1)N=3 | 50% (inactive)
78 | c1ccc2nc3ccccc3nc2c1 | -11% (inactive)
